Screening results (PubChem BioAssay)
MARV entry inh: inhibitors of Marburg virus binding or cell entry; Potency, µM (top dose mostly 37.8 µM), most hits filed as inhibitors; 300,000 tested, 1.8% active; Marburg virus pseudotyped entry inhibition, cell reporter; AID 540276; calls by dose curve; tested in HEK293 cells
FMDV inh: foot and mouth disease virus antiviral activity. 410,000 tested, 1.2% active. Potency, µM (series often up to 57.9 µM), most hits filed as inhibitors. FMDV antiviral cell-based qHTS; calls by dose curve; tested in HEK293T cells; further: read-out not given here; nearly all actives have a fitted effect of over 45% in size
LASV entry inh: inhibitors of Lassa virus binding or cell entry | Lassa virus pseudotype entry inhibition, cell reporter | Potency, µM (top dose mostly 37.9 µM), usual class: inhibitors | 300,000 tested, 1.2% active | AID 540256; calls by dose curve; tested in HEK293 cells; further: nearly all actives have a fitted effect of over 50% in size
Vaccinia mCherry: inhibitors of vaccinia virus infection (mCherry reporter signal); AID 720579; Potency, µM (doses to about 36.5 µM), actives largely listed as inhibitors; Vaccinia virus mCherry reporter infection, fluorescence; 310,000 tested, 0.63% active; calls by dose curve; tested in A549 cells; further: nearly all actives have a fitted effect of over 35% in size
HCV inh: inhibitors of hepatitis C virus infection; Huh7.5.1 HCVcc-Cre infection, luciferase reporter, 44 h; Potency, µM (doses to about 41.8 µM), most hits filed as inhibitors; AID 651820; 340,000 tested, 3.4% active; active means well fitted inhibition curve with a large enough effect; inconclusive means small, poorly fitted or top-dose-only effect, or another doubt; inactive means no such curve, though single readings can be large or run the other way
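Antiviral activity was scored by luciferase reporter output from cells infected with HCVcc-Cre (~0.5 moi) in presence of compound, 44 h infection period, cells seeded 1,000/well 4 h prior.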
Vaccinia Venus: vaccinia inhibition (Venus reporter); 330,000 tested, 0.46% active; Potency, µM (doses to about 36.5 µM), hits mostly inhibitors; Vaccinia virus Venus reporter expression, fluorescence; calls by dose curve; tested in A549 cells; further: nearly all actives have a fitted effect of over 30% in size
A number is an active result; . = inactive; ? = inconclusive; / = no result shown; [ ] = another dose, or the depositor's remark. Rows were chosen to be rich in hits. Some 5.3% of all compounds tested hit in one or more screens of this group.

SMILES	MARV entry inh	FMDV inh	LASV entry inh	Vaccinia mCherry	HCV inh	Vaccinia Venus
Cc1cccc(N(Cc2ccccc2)C(=O)c2cc(S(=O)(=O)N3CCOCC3)ccc2Cl)c1	13µM	.	?	.	?	.
Cc1ccc(C(=O)NCCN(C)C)c(C)c1	.	.	?	.	.	.
CC1=NN(c2ccc([N+](=O)[O-])cc2)C(=O)C1[N+](=O)[O-] (configuration not stated)	/	.	/	/	/	/
CC1=C2[C@H](O)[C@H]([C@@H](C)C(=O)NCCC(C)C)CC[C@@]2(C)C=CC1=O	.	/	/	/	/	/
O=C(Nc1ccc(N2CCN(C(=O)c3ccccc3)CC2)cc1)c1cc2ccccc2o1	?	14µM	14µM	/	?	?
COc1ccc(S(=O)(=O)N2CCCCCC2)cc1NC(=O)c1ccccc1	?	.	.	.	.	.
CCOC(=O)C[n+]1cccc(Br)c1	/	/	/	.	/	.
FC(F)(F)c1ccccc1-c1cc(NCc2cccnc2)ncn1	/	.	/	/	/	/
COc1cccc(CN=C2Nc3ccccc3CS2)c1	?	.	?	.	.	.
O=C(Nc1cc(S(=O)(=O)N2CCCCC2)ccc1Oc1ccccc1)C1=COCCO1	/	.	/	/	22µM	/
C/C(=N\Nc1nc2ccccc2[nH]1)c1ccc2c(c1)OCO2	12µM	.	?	?	?	?
CCOC(=O)c1ccccc1NC(=O)COC(=O)c1cc([N+](=O)[O-])ccc1N1CCOCC1	?	?	?	.	2.2µM	.
CCC(=O)Nc1c(C)nn(-c2ccc(C)c(C)c2)c1C	.	.	.	.	.	.
CC1(C)CSC(=NCc2ccccc2)N1	.	.	.	/	10µM	/
O=C(c1ccccc1)c1ccc2ccccc2c1	.	.	.	.	.	.
Cc1ccn2c(Nc3ccccc3C)c(-c3ccc(N4CCOCC4)cc3)nc2c1	?	.	.	.	/	.
CCn1c(/C=C/c2ccccc2)nc2ccccc21	?	.	?	.	7.9µM	.
COc1cc(NS(=O)(=O)c2ccc(NC(=O)c3ccc(C(C)=O)cc3)cc2)nc(OC)n1	/	.	.	.	/	.
Cc1cc(Br)ccc1NC(=O)CNC(=O)Cn1ncc(Cl)c(Cl)c1=O	.	6.31µM	/	.	2.24µM	.
Cc1sc2cc3c(c(C(=O)c4ccccc4)[n+]2c1C)-c1cccc2cccc-3c12	4.5µM	14µM	?	.	10µM	.
COc1ccc(NC(=O)N2CCCc3ccccc32)c(OC)c1	.	.	?	?	.	.
COc1ccc(Oc2ncc3nc(-c4ccc(Cl)cc4)c(=O)n(C)c3n2)cc1	/	.	/	/	/	/
CCOc1ccc(-c2nc3n(c(=O)c2C#N)CCCS3)cc1	?	.	7.1µM	/	?	.
CC(C)c1ccc(Nc2c(-c3ccccn3)nc3ccccn23)cc1	?	?	?	11µM	/	?
C[C@@H]1CC2CCCC2[C@]2(O1)C(=O)Nc1ccccc12 (some centres not stated)	.	/	/	/	/	/
SMILES	MARV entry inh	FMDV inh	LASV entry inh	Vaccinia mCherry	HCV inh	Vaccinia Venus
COc1ccc(/C=N\n2nnc3ccccc32)cc1	2µM	.	1.4µM	.	?	.
Cc1csc(NC(=O)CSc2nc3[nH]c(=O)cc(O)c3s2)n1	?	.	?	.	10µM	.
Cc1ccc(CCNC(=O)C2CCN(S(=O)(=O)c3ccc4c(c3)NC(=O)C(C)S4)CC2)cc1 (configuration not stated)	?	32µM	?	.	6.3µM	.
COc1cc(OC)cc(-c2cc3nc(C)c(CCC(=O)NCCc4cccc(C)c4)c(C)n3n2)c1	.	.	.	.	/	.
CCC(Sc1nnc2c3ccccc3n(CC)c2n1)C(=O)Nc1ccc(NC(C)=O)cc1 (configuration not stated)	3.5µM	.	.	.[7.34 µM]	/	.[7.34 µM]
Cc1ccc(CNCc2cc3c(C(C)(C)C)nn(-c4ccccc4)c3[nH]c2=O)cc1	?	/	?	.	10µM	.
C(=Nc1cccnc1)c1ccc2ccccc2n1	/	/	/	.	/	.
O=C(NCc1ccncc1)c1cnn(-c2nccc(-c3cc4ccccc4o3)n2)c1C1CC1	/	.	/	.	/	.
O=S(c1ccc2ccccc2c1)c1cnns1 (configuration not stated)	?	?	?	/	?	10µM
COc1cc(NS(=O)(=O)c2ccc(NC(=S)NC(=O)CC(C)C)cc2)nc(OC)n1	.	.	.	11µM	.	?
Cc1ccc(-c2nc3ccc(C)cn3c2Cc2ccccn2)cc1	/	.	/	.	/	.
CC(C)CCn1c(Sc2nc3ccccc3s2)nc2c1c(=O)[nH]c(=O)n2C	?	32µM	?	/	.	/
Cc1ccc(S(=O)(=O)N2CCCCC2)cc1NC(=O)CNC(C)c1ccc(Cl)c(Cl)c1 (configuration not stated)	/	.	/	/	8.91µM	/
O=C1[C@H]2[C@H]3[C@H](O)[C@H](O)C/C(=N\OCc4ccccc4)[C@H]3CC[C@H]2C(=O)N1Cc1ccc2c(c1)OCO2	.	/	/	/	/	/
O=C(CSc1nc2[nH]c(=O)cc(O)c2s1)Nc1nncs1	.	.	.	.	.	.
CCCNC(=O)N1C2=NC(C(=O)OC)=C(C(=O)OC)[C@@H]3N(C)c4ccccc4[C@]23C[C@H]1C(=O)OC	.	/	/	/	/	/
COc1cc(OC)cc(-c2cc3nc(C)c(CCC(=O)NCc4ccccc4)c(C)n3n2)c1	11.2µM	5.62µM	8.91µM	?	?	.
COc1ccc(F)c(CN2CCOc3ccc(CN4CCCCC4CO)cc3C2)c1 (configuration not stated)	/	.	/	.	/	.
